Vaccinia pol inh = vaccinia E9 polymerase processive synthesis inhibition | normalized absorbance, % (test concentration not listed) | in vitro processive DNA synthesis, absorbance read-out; stronger effect = lower value | AID 493162 | 46,000 tested, 0.94% active; in the data active = normalized absorbance mostly below about 85%, no sharp cut-off; inactive = mostly above about 86%
Large screens that a line does not name were inactive; ! = not active in a repeat. Shown is part of a subset that was picked to be rich in hits.

c1cc(N2CCOCC2)ccc1NC1=NCCS1	none
COc1ccc(C(=O)NCC(=O)O)cc1OC	none
Cc1nc2ccccc2c2oc(C(=O)NCCN3CCN(C)CC3)cc12	Vaccinia pol inh 62
CCc1ccc(CN(Cc2cn[nH]c2-c2ccc(OC)cc2)C(=O)NCc2ccc(C)cc2)cc1	none
CCN(CC)Cn1nc2c3c(cccc3c1=O)-c1ccccc1-2	Vaccinia pol inh 57
Cc1ccc(CCNC(=O)c2coc3nc4ccccc4nc23)cc1	none
O=C(/C=C/c1ccc(Br)o1)/C=C/c1ccc(Br)o1	Vaccinia pol inh 48.6
CCOc1cc(/C=C2\SC(=S)NC2=O)cc(Cl)c1OC(=O)c1ccc(OC)cc1	none
Cn1nc(C(=O)NCCN(Cc2ccco2)C2CCCC2)c2c1-c1ccccc1OC2	none
Cc1ccc(/C=C2/SC(=Nc3ccc(O)cc3)NC2=O)o1	none
Cc1ccc(CN2C(=O)CCNc3ccc(C(F)(F)F)cc32)cc1	none
Cc1ccc(/C=C2/SC(=O)NC2=S)o1	Vaccinia pol inh 75
O=C(/C=C/c1ccco1)Nc1cccc(NC(=O)/C=C/c2ccco2)n1	Vaccinia pol inh 85
c1ccc(-c2nc(N3CCCC3)nc3ccccc23)cc1	none
c1ccc2cc3c(Nc4ccc(N5CCOCC5)cc4)ccnc3cc2c1	Vaccinia pol inh 67.1
CC1=C(C(N)=O)C(c2cccnc2)n2nnnc2N1 (stereo unspecified)	none
CCN(CC)C(=O)c1cc(-c2ccco2)nc2ccccc12	none
O=C(Nc1ccccc1-c1nc2ccccc2[nH]1)C1=COCCO1	none
Cc1ccc(S(=O)(=O)Nc2ccc(Br)cc2C(NCC(=O)O)c2ccccc2)cc1 (stereo unspecified)	Vaccinia pol inh 68
O=C(CSC1=NCCc2ccccc21)c1ccccc1Cl	none
O=C(NCCCN1CCCCC1)c1ccc2nc(N3CCCCC3)sc2c1	none
CC(C)C1Cc2c(sc3nc(SCc4ccc(Cl)c(Cl)c4)nc(N)c23)CO1 (stereo unspecified)	none
Cc1c(CC(=O)O)c(=O)oc2c(C)c3occ(C(C)(C)C)c3cc12	none
Cc1ccc(-c2nn(-c3ccc(C)cc3)c3c2cnc2c(F)cccc23)cc1	none
CCc1nc(N2CCCCC2)c2sc(=S)n(-c3ccccc3)c2n1	none
Nc1ccc(Br)cc1C(NCC(=O)O)c1ccccc1 (stereo unspecified)	none
CCC(=O)N/C(N)=N\c1nc(C)c2ccccc2n1	none
Cc1c(C(=O)Nc2ccccc2)cnn1-c1ccc(F)cc1	none
CC1=C(C(=O)OCc2ccc(C)cc2)C(c2cc3c(cc2Br)OCO3)CC(=O)N1 (stereo unspecified)	none
COc1ccc2c(c1)cc1n2CCN2CCN=C12	none
CCC1CCCCN1C(=O)CC(=O)N1CCCCC1CC (stereo unspecified)	none
CCN1CCCC1CNC(=O)c1nnc(Cc2cccc(F)c2)o1 (stereo unspecified)	none
COc1cc(C(=O)NCc2ccc(OCCN(C)C)cc2)cc(OC)c1OC	none
Oc1ccccc1C=Nc1ccccc1Cl	none
Cn1nc(-c2ccccc2)c(/C=N/O)c1Cl	none
CCOc1ccc(-c2nc(=S)[nH][nH]2)cc1	none
COc1ccc2oc(=N)c(C(N)=O)cc2c1	none
COc1ccc2nc(C)c3c(c2c1)OC(C)C3 (stereo unspecified)	none
O=C(Nc1cccc(C2=NCCN2)c1)Nc1cccc(C2=NCCN2)c1	Vaccinia pol inh 78.4
Cc1c(CC(=O)O)c(=O)oc2c(C)c3occ(-c4ccc(Br)cc4)c3cc12	Vaccinia pol inh 65
CCOC(=O)c1cc(-c2ccccc2)n(CCC(=O)O)c1C	none
Cc1ccc(Nc2nc(N3CC(C)OC(C)C3)nc3c2cnn3C)cc1Cl (stereo unspecified)	none
Cc1ccc(SCC(=O)N2CCc3ccccc32)cc1	none
Cn1cc(Cl)c(C(=O)NCC(=O)c2ccccc2)n1	none
O=C(O)c1cc(-c2cccs2)nc2ccccc12	none
COc1ccc(Nc2ccnc3ccccc23)cc1	none
Nc1c(Cl)cc(Cl)cc1C(=O)OCC(=O)N1CCCCC1	none
O=S(=O)(Nc1nc2ccccc2nc1NCCC1=CCCCC1)c1ccccc1	none
CC(C)N=Cc1c(Cl)nc2sccn12	none
CCC(=O)Nc1cc2ccccc2cc1NC(=O)CC	none
C/C(=N\N)c1ccc2ccccc2c1	Vaccinia pol inh 83
CCCC(C)C(=O)Nc1cccc(Br)c1 (stereo unspecified)	none
O=C(NC(Cc1ccccc1)C(=O)O)c1ccc(Cl)c(Cl)c1 (stereo unspecified)	none
ClC(Cl)=Cn1nnnc1-c1ccccc1	none
CCNc1nc2c(C)cccc2s1	none
O=c1c2nnn(Cc3ccc(F)cc3)c2ncn1Cc1ccc(F)cc1	Vaccinia pol inh 69.2
Cc1[nH]c2ccccc2c1Cc1nc2ccccc2[nH]1	none
COc1ccc2cc1Oc1ccc(cc1)C[C@H]1c3cc(c(OC)cc3CCN1C)Oc1c(OC)c(OC)cc3c1[C@H](C2)N(C)CC3	Vaccinia pol inh 84
CCCCN1COc2ccc3c4c(oc3c2C1)C(=O)c1ccccc1C4=O	none
COC(=O)CSC1=C(C#N)C(c2ccccc2C)C2=C(CCCC2=O)N1 (stereo unspecified)	none
COc1ccc2c(C)nc(/N=C(N)/N=C(\C)c3ccccc3C(=O)O)nc2c1	Vaccinia pol inh 31
O=C(NC1(C(F)(F)F)Oc2ccccc2O1)Sc1ccccc1	none
O=C(O)c1ccc(S(=O)(=O)N2CCCCC2)cc1	none
Cc1ccc(Cn2nnc3c(=O)n(Cc4ccc(C(F)(F)F)cc4)cnc32)cc1	none
CC1=C(NC(=S)NC(=O)c2ccccc2)NCc2ccccc21	none
Cc1nc(NCc2ccco2)c2cc(-c3ccccc3)sc2n1	none
Cc1cc(Nc2ccccc2)n(C(C)(C)C)n1	none
CC(C)CCN(Cc1ccco1)C(=O)c1oc(=O)c2ccccc2c1-c1ccccc1	none
Oc1ccc(Nc2nc(N3CCOCC3)c3ccccc3n2)cc1	none
O=C(CSc1nnc(CNC(=O)c2ccccc2)n1-c1ccccc1)c1ccccc1	none
c1ccc(-c2ncc3c(n2)-c2ccccc2CC3)cc1	none
CCc1cc2c(=O)c(-c3ccccc3)coc2cc1O	none
COc1ccc(CCNC(=O)CSc2ccccc2Cl)cc1	none
C=CCN(c1ccccc1)S(=O)(=O)c1ccc2c(c1)CC(C)N2C(=O)C1CC1 (stereo unspecified)	none
CCOC(=O)c1sc(Nc2ccccc2)nc1C	none
O=C(CSC1CCCCC1)N1CCc2ccccc21	none
CCCc1cc(=O)[nH]c(SCc2nc3ccccc3[nH]2)n1	none
CCOC(=O)c1cnc2ccccc2c1NCCO	none
CCOC(=O)c1c(C)oc2c1c(CN1CCN(C)CC1)c(O)c1ccccc12	none
CC(C)(C)OC(=O)C1CCC(C(=O)Oc2ccc3c4c(c(=O)oc3c2)CCCC4)CN1 (stereo unspecified)	none
O=C(Nc1ccc(O)c(-c2nc3ccccc3s2)c1)C1CCCCC1	none
C[n+]1ccc(/C=C/c2ccccc2F)c2ccccc21	none
CC1(C)CC(=O)/C(=C/c2ccco2)CO1	none
O=C(O)/C=C/c1ccc(-c2cccc(C(F)(F)F)c2)o1	none
O=C1c2ccccc2-c2onc3c(Br)cc(N4CCCCC4)c1c23	Vaccinia pol inh 73
CC1CCN(C(=O)COC(=O)c2sc3ccccc3c2Cl)CC1	none
COCC(=O)OCC1CCCN2CCCCC12 (stereo unspecified)	none
O=C(Nc1ccc2c(c1)OCCO2)N1CCC(CN2CCc3ccccc3C2)CC1	none
CC(=O)Nc1ccc(NC(=O)CCC(=O)c2ccccc2)cc1	none
CCNc1nc(SCc2ccc(Cl)cc2)nc2sc3c(c12)CCN(C)C3	Vaccinia pol inh 53
O=C(CSC1=NCCc2ccccc21)c1ccc(-c2ccccc2)cc1	Vaccinia pol inh 69.0
CCc1sc2sncc2c1Br	Vaccinia pol inh 81

Screening results: PubChem BioAssay, ICCB-Longwood Screening Facility, Harvard Medical School
